From PubChem BioAssay
The list is not random: actives were taken first. Their share in the collection is about 11%.
Pf growth 48h: inhibits P. falciparum growth in the first generation, 48 h; P. falciparum luciferase growth in erythrocytes, 48 h; 310,000 tested, 5.9% active; Potency, µM (series often up to 28.7 µM), for inactives: at the top dose activity change, negative = inhibition, actives largely listed as inhibitors
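Read-out is firefly luciferase luminescence from an integrated reporter in P. falciparum, so falling signal marks reduced parasite growth. Infected erythrocytes were at 2% hematocrit and 0.1% parasitemia (final) in Albumax-supplemented RPMI 1640.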
AMA1-RON2 inh: AMA1-RON2 (P. falciparum) interaction inhibition; 360,000 tested, 0.2% active; AlphaScreen AMA1-biotinylated RON2 peptide binding; Potency, µM (doses to about 58.2 µM), for inactives: at the top dose activity change, negative = inhibition, actives largely listed as inhibitors;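 note: 0% = vehicle wells and -100% = peptide control; nearly all actives have a fitted effect of over 45% in size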
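AMA1 (3D7) with his tag at 25 nM final met compounds first, then biotinylated RON2 peptide at 25 nM; detection used donor plus acceptor beads, 10 µg/mL apiece, read by AlphaScreen after 30 min at room temperature.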
Pf growth 96h: P. falciparum growth inhibition at 96 hour, primary screen for plastid delayed-death inhibitors; P. falciparum luciferase reporter growth, 96 h; Potency, µM (top dose mostly 28.7 µM), inactives show at the highest dose activity change, negative = inhibition, usual class: inhibitors; 320,000 tested, 6.9% active; AID 504834
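Cell-based qHTS: luciferase-tagged P. falciparum in erythrocytes (2% hematocrit, 0.05% parasitemia final) incubated with compounds for 96 hours, 37 C, 5% CO2; luciferase detection reagent then added and luminescence measured.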
HCV inh: blocks hepatitis C virus. Potency, µM (highest dose often 41.8 µM), inactives show top-dose activity change, negative = inhibition, usual class: inhibitors. Huh7.5.1 HCVcc-Cre infection, luciferase reporter, 44 h. 340,000 tested, 3.4% active
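Cells seeded at 1,000/well and cultured 4 h, then compounds added followed by HCVcc-Cre virus (~0.5 moi). After 44 h further culture, luciferase substrate was added, plates held 15 min at room temperature, and luminescence read for 15 sec.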
Active calls of the source: *; u = inconclusive; x = no result given; ! = a repeat was not active; [ ] = another dose, or the depositor's remark. Calls come from the whole dose curve; as a rule, active = well fitted curve in the direction sought with a large enough effect; inconclusive = small, poorly fitted or top-dose-only effect, or another doubt; inactive = no such curve, though single readings can be large; an effect the other way counts as inactive or inconclusive. Unless noted, % is set by controls: 0 for no effect and ±100 for the full control effect; potency is the fitted concentration of half-maximal effect.

SMILES	Pf growth 48h	AMA1-RON2 inh	Pf growth 96h	HCV inh
O=C(CN1CCSC1=NCc1ccccc1)c1ccccc1	12%	3%	14%	u
Cc1ccc2oc3c(c(=O)c2c1)C(c1cccc(Br)c1)N(Cc1ccco1)C3=O (stereo not given)	-25%	5%	13µM*	x
CCOc1ccc(C(C)=O)cc1COC(=O)C1=COCCO1	u	0%	u	10µM*
O=C(O)/C=C/c1ccc(S(=O)(=O)N2CCN(CCN3C(=O)C4C5C=CC(C5)C4C3=O)CC2)cc1 (stereo not given)	u	0%	1.9µM*	-1%
CCc1ccc(NC(=O)[C@H](Cc2c[nH]c3ccccc23)NC(=O)[C@@H]2Cc3ccccc3CN2)cc1	u	40%	u	3.5µM*
O=C(c1ccc(Cl)cc1)C(CN1CCCCC1)c1ccccc1 (stereo not given)	-4%[0.00184 µM]	4%	0%	16µM*
O=C(c1ccco1)N1CCN(C(=O)c2cnn3c2NC(c2cccs2)CC3C(F)(F)F)CC1 (stereo not given)	u	-1%	-57%	0%
O=C(c1cccc(F)c1)N1CCN(S(=O)(=O)Cc2ccccc2)CC1	2.9µM*	-7%	0%	7%
CC(=O)Nc1cccc(-c2csc(Nc3ccc(Cl)cn3)n2)c1	-5%	0%	6%	11µM*
COc1ccc(-c2oc3ccc(-c4cc(OC)c(OC)c(OC)c4)cc3c2-c2ccc(OC)cc2)cc1	x	-4%	x	-2%
C=C(C)Cn1c(CN(C)Cc2ccccc2)nc2c1c(=O)n(C)c(=O)n2C	12%	-11%	0%	11µM*
CC(C)=NOC(=O)c1c(C)noc1-c1snnc1C	1.7µM*	9%	1.9µM*	17%
CC(C)CCSc1nnc(N)s1	u	-14%	66%	7%
CCCNC(=O)Cc1c(C)oc2ccccc12	40%	8%	-3%	0%
Cc1ccccc1OC(C)C(=O)NCCCN1CCOCC1 (stereo not given)	3%	20%	u	11%
O=C(O)CCCCCn1c(SCc2cc(=O)n3ccccc3n2)nc2ccsc2c1=O	-13%	0%	u	16%
Cc1c(Cl)cccc1-n1c(SCC(=O)NCc2ccccc2Cl)nnc1-c1ccncc1	8.3µM*	-8%	8.3µM*	-13%
COc1ccc(C(=O)Nn2c(SCc3ccc([N+](=O)[O-])cc3)nc3ccccc3c2=O)cc1	361%	-2%	u	-12%
COc1ccc(N2CCN(S(=O)(=O)c3cc(C)ccc3OC)CC2)cc1	-12%	-20%	-3%	2.8µM*
CCCCOc1ccc(C(=O)N/N=C/c2ccc(OCCN3CCCCC3)c(OC)c2)cc1	12µM*	-13%	12µM*	u
COc1ccc(F)cc1C(=O)C1CCCN(C(=O)c2cccc(N(C)C)c2)C1 (stereo not given)	5.9µM*	-1%	u	-27%
CCN1C(=O)/C(=C2/Sc3ccc(OC)cc3N2C)SC1=Nc1ccc(OC)cc1	0%	0%	9.3µM*	1%
C=CC[C@]12C=C(OC)C(=O)C=C1O[C@@H](c1ccc3c(c1)OCO3)[C@H]2C	x	-7%	x	-24%
CN(CCc1ccccn1)C(=O)CCC1CCCN(C(=O)c2n[nH]c3c2CCCC3)C1 (stereo not given)	u	-2%	u	-2%
CC(C)c1nc2oc3c(N4CCNCC4)ncnc3c2c2c1CCC2	x	-7%	x	u
SMILES	Pf growth 48h	AMA1-RON2 inh	Pf growth 96h	HCV inh
CN(C)Cc1c[nH]c2ccccc12	u	-4%	9.3µM*	-1%
Fc1ccc2nc(Nc3nc4c(F)cc(F)cc4s3)sc2c1	0%	65%	10µM*	1%
O=C(Nc1cccc(Cl)c1)N1CCSc2cc(Cl)ccc21	u	-12%	13µM*	u
CCOC(=O)c1c(NC(=S)NCc2ccccc2)sc2c1CCN(C(=O)OCC)C2	12µM*	48%	5.9µM*	u
Cc1cccc(CN2CCN(Cc3nc4c(s3)CCCC4)CC2CCO)n1 (stereo not given)	-3%	25%	21%	12%
O=S(=O)(c1ccc2ccccc2c1)N1CCN(C(=S)Nc2ccc(F)c(Cl)c2)CC1	1µM*	-15%	0.33µM*	u
c1ccc(C[n+]2c(-c3ccccc3)csc2Nc2ccccc2)cc1	u	-3%	9.3µM*	u
COc1ccccc1C(=O)NCCCNC(=O)c1cccnc1	35%	-4%	11%	22%
C=CCSc1nc(N)c2c3c(sc2n1)CN(C)CC3	u	-8%	2.1µM*	u
Cc1ccc(-c2nc(CS(=O)CC(=O)NCCN(CC(C)C)CC(C)C)c(C)o2)cc1 (stereo not given)	8%	-1%	11%	11µM*!
CCN(CC(=O)Nc1sc2c(c1C#N)CCC(C)C2)CC(=O)NC1CCS(=O)(=O)C1 (stereo not given)	0%	33%	12µM*	-6%
CC(=NNc1ccc([N+](=O)[O-])cn1)c1ccc(N)cc1	x	-5%	x	18%
COc1ccccc1-n1ccnc(SCC(=O)NCc2ccccc2)c1=O	-6%	12%	13%	-6%
O=C(C1CCC(=O)N(C2CC2)C1)N(CCO)Cc1ccccc1 (stereo not given)	34%	-1%	u	-1%
CNC1CCc2cc(OC)c(OC)c(OC)c2-c2ccc(OC)c(=O)cc21 (stereo not given)	-18%	x	-29%	x
CCCC(=O)NC(c1ccc(C)cc1)c1ccc2cccnc2c1O (stereo not given)	3.7µM*	-20%	32%	3.5µM*
Cc1ccc(C(=O)CCCn2nnc(-c3cccnc3)n2)cc1C	7%	36%	u	-14%
CN(C)C(CNc1ccc(S(C)(=O)=O)cc1[N+](=O)[O-])Cc1ccccc1 (stereo not given)	u	-2%	u	-7%
COc1ccc(-c2cn3c(C)c(C(=O)N4CCCc5ccccc54)sc3n2)cc1	x	-26%	x	11µM*
Cc1ccc(S(=O)(=O)NC2c3cccc4cccc(c34)C2Sc2nc(C)cc(C)n2)cc1 (stereo not given)	10µM*	-5%	8.3µM*	u
CCCN1CCC(C(=O)NC(c2ccc(Cl)cc2)c2ccsc2)CC1 (stereo not given)	x	-20%	x	x
O=C1CCCN1C(=O)CSc1nnnn1-c1cccc(F)c1	x	-10%	x	-4%
O=C(COc1ccc([N+](=O)[O-])cc1Cl)NCC1CCCO1 (stereo not given)	2%	-15%	59%	17%
O=C(CCNC(=O)c1ccc(Br)cc1)NCCCN1CCCC1=O	-6%	-1%	19%	13%
OC(CNCc1cccnc1)COc1ccc2ccccc2c1 (stereo not given)	6%	-1%	41%	13%
CN(CC(=O)Nc1cccc(Cl)c1)C1=NS(=O)(=O)c2ccccc21	x	-14%	x	-3%
O=C(COc1ccc(Cl)cc1)NNC(=O)c1ccccn1	5.2µM*	84%	u	1%
